# Rows were chosen to be rich in hits. Some 3.8% of all compounds tested hit in one or more screens of this group.
# GLS inh = blocks human kidney-isoform glutaminase activity; O94925; GLS enzymatic activity, qHTS titration; Potency, µM (series often up to 45.5 µM), actives largely listed as inhibitors; 0.21% of 410,000 active
# Target sequence (O94925 whole entry, looked up, canonical isoform): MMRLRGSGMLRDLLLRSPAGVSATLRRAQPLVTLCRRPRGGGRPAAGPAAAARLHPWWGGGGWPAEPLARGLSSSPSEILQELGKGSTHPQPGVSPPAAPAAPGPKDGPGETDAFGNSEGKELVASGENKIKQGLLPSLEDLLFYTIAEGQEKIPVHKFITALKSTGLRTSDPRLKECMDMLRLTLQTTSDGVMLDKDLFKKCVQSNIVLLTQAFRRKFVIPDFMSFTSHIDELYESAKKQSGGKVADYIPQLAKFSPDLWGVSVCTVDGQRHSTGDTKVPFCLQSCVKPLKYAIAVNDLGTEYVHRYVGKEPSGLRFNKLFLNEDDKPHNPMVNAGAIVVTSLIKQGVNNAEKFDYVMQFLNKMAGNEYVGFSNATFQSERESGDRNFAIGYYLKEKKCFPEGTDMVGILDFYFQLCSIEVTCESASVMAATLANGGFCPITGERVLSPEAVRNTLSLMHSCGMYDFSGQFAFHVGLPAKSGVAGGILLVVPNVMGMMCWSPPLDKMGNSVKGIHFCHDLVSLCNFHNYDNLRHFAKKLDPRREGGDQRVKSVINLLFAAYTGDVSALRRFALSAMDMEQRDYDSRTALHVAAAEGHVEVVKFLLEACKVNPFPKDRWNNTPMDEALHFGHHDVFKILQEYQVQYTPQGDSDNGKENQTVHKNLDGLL
#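 Two-point fluorescence kinetic (t0, 30 min RT) for hKGA; glutamate detected via glutamate oxidase–HRP–Amplex Red. Substrate: 1 mM L-glutamine solution; buffer 45 mM KH2PO4, pH 8.2.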
# TrxR1 substrate = rat thioredoxin reductase 1 substrate activity; O89049; purified TrxR1 substrate turnover, NADPH consumption readout; Potency, µM (series often up to 114 µM); 0.01% of 390,000 active; also: nearly all actives have a fitted effect of over 50% in size
#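 Rat TrxR1, dispensed at 90 nM, was prereduced with 400 uM NADPH (final) for 5 min at ~22 deg C, then incubated with compound 15 min before 400 uM selenite. A first-read NADPH fluorescence drop versus no-compound background flagged substrates.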
# GCN5L2 inh = blocks human GCN5L2 histone acetyltransferase; Potency, µM (highest dose often 58.9 µM), most hits filed as inhibitors; 0.21% of 390,000 active; GCN5L2 HAT assay, ThioGlo1 CoA-SH fluorescence; AID 504327
#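 Fluorescence readout, Ex340nm/Em540nm: ThioGlo1 (50uM final) reacts with free CoA thiol released as 20nM GCN5L2 acetylates H3(1-25) peptide (75uM) using acetyl-CoA (70uM). Compound and enzyme sat 15 min beforehand; 20 min room-temperature reaction.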
# VDR inhibitor = blocks the human vitamin D receptor | Potency, µM, actives largely listed as inhibitors | VDR-SRC2-3 peptide fluorescence polarization, 2 h | P11473 | 0.93% of 400,000 active | AID 504847
#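 VDR–SRC2-3 interaction, FP format. Cmpds 23 nl via pintool, brief spin, 2 h ambient incubation.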
# Sfp PPTase inh = blocks B. subtilis Sfp PPTase activity; Biochemical Sfp PPTase activity, qHTS; Q9F4F7; Potency, µM, most hits filed as inhibitors; AID 1490; 3.5% of 310,000 active;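 also: the enzyme is Sfp with the accession as filed and its product quenches rhodamine fluorescence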
#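 Step 1, compound plus 15 nM Sfp-PPTase, 15 min, room temperature. Step 2, add rhodamine-CoA (5 uM) and BHQ-2-YbbR (12.5 uM). Step 3, read 525/598 nm fluorescence at 0 and 30 min.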
# TrxR1 inh = inhibitors of rat thioredoxin reductase 1. O89049. recombinant rTrxR1, NADPH fluorescence consumption, selenite substrate. Potency, µM (series often up to 114 µM), actives largely listed as inhibitors. 1% of 390,000 active. AID 588453; also: nearly all actives have a fitted effect of over 65% in size
#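 Rat TrxR1 (90 nM in the dispensed reagent) was pre-reduced with 400 uM NADPH for 5 min at room temperature, then incubated with compound for 15 min. After 400 uM selenite was added, NADPH fluorescence (Ex 340/Em 450 nm) was followed for 8 min.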
# Hits are given with their value; i = inactive; ? = inconclusive; nt = not tested or not shown; ! = not active in a repeat; [ ] = remark or other dose. Calls follow the shape of the dose curve; as a rule, active = well fitted curve in the direction sought with a large enough effect; inconclusive = small, poorly fitted or top-dose-only effect, or another doubt; inactive = no such curve, though single readings can be large; an effect the other way counts as inactive or inconclusive.
SMILES,GLS inh,TrxR1 substrate,GCN5L2 inh,VDR inhibitor,Sfp PPTase inh,TrxR1 inh
O=C(NCC(c1cccnc1)N1CCN(c2ccccc2)CC1)c1ccc2c(c1)OCO2 (stereo not drawn),i,i,i,i,i,i
CCC1CCCCN1CCNC(=O)CNS(=O)(=O)c1ccc2nc(C)sc2c1 (stereo not drawn),i,i,i,i,i,i
CCCS(=O)(=O)N1CCN(Cc2ccccc2C(F)(F)F)CC1,i,i,i,i,50µM,i
COC(=O)c1cc(CSc2nc3ccccc3[nH]2)oc1C,i,i,i,i,i,i
Cc1c(C)c2c(OCC(=O)NCc3ccccn3)cc3c(c2oc1=O)CCC(C)(C)O3,i,i,i,i,i,89µM
COc1ccc2c(c1)-c1nc(NC(=O)c3ccccc3F)sc1CC2,i,i,i,i,nt,i
COCCn1c(SCC(=O)Nc2cc(C(C)(C)C)nn2-c2ccccc2)nnc1-c1ccncc1,i,i,i,i,i,i
O=C(CSc1cn[nH]n1)Nc1cccc(C(=O)O)c1,i,i,?,44.7µM,35.5µM,i
Nc1c(C(=O)NC2CCCC2)sc2nc(-c3cccs3)ccc12,i,i,i,i,45µM,i
O=C(c1ccc(F)cc1)N1CCN(c2ccc([N+](=O)[O-])c(N3CCCCC3)c2)CC1,i,i,i,i,i,i
O=C(C(Cc1ccccc1)n1cccc1)N1CCN(c2ccccc2)CC1 (stereo not drawn),i,i,i,i,i,i
Cc1ccc(CNC(=O)c2ccc(CNS(=O)(=O)c3ccc4c(c3)C(C)(C)C(=O)N4C)cc2)o1,i,i,i,i,50µM,?
CCOC(=O)c1ccc(NC(=S)N2CCCC2c2ccc(OC)c(OC)c2)cc1 (stereo not drawn),i,i,i,i,i,i
O=C(NCc1ccco1)c1cccc(NC(=O)c2ccco2)c1,i,i,i,i,i,50µM
O=C(CN1CCN(C/C=C/c2ccccc2)CC1)Nc1cc([N+](=O)[O-])ccc1Cl,i,i,i,i,45µM,i
O=C1c2ccccc2-c2c1cccc2C(=O)N1CCN(C(=O)c2ccco2)CC1,i,i,i,i,?,31.6µM
CCNC(=S)NNc1nc(N2CCCCC2)nc(N2CCOCC2)n1,i,i,i,i,11µM,i
Oc1ccc(Oc2ncc(Cl)cc2Cl)cc1,i,i,i,i,i,i
Cc1ccc(N(Cc2cc3ccccc3[nH]c2=O)C(=O)c2ccco2)c(C)c1,i,i,i,i,i,i
Cc1ccc(CNc2ccc(N3CCOCC3)cc2)cc1,i,i,i,i,i,i
CCCCCCNC(=O)c1cc(-c2ccco2)nc2ccccc12,?,i,?,?,?,3.5µM
CCN(CC)CCC(c1ccc(OC)cc1)c1c(OC)cc(OC)c2c(C)cc(=O)oc12 (stereo not drawn),nt,i,nt,i,i,i
c1ccc(-c2nc3ccccc3nc2-c2ccccn2)nc1,i,i,i,i,i,i
CCOC(=O)N1CCc2c(sc(NCc3ccc(N(C)C)cc3)c2C(=O)Nc2ccc(OC)cc2)C1,i,i,i,i,nt,i
Cc1cc(NS(=O)(=O)c2ccc(NC(=O)/C=C/c3ccc(C)o3)cc2)nc(C)n1,10µM,i,i,?,3.5µM,28µM
SMILES,GLS inh,TrxR1 substrate,GCN5L2 inh,VDR inhibitor,Sfp PPTase inh,TrxR1 inh
O=c1[nH]c(C2CCN(S(=O)(=O)c3ccc(C(F)(F)F)cc3)CC2)nc2c1nnn2Cc1ccc(F)cc1,i,i,i,i,i,i
Cc1cc(C)cc(OCC(=O)Nc2nc(-c3cccnc3)cs2)c1,i,i,i,?,45µM,i
Cc1c(CCOC(=O)c2cc([N+](=O)[O-])cc([N+](=O)[O-])c2)sc[n+]1CC(=O)c1ccccc1,i,i,i,i,i,79.4µM
CSc1nc(SCC(=O)O)c2sc3nc(-c4ccccc4)c4c(c3c2n1)CCC4,14µM,i,?,i,i,?
Cc1cc(/C=C2\SC(=S)NC2=O)c(C)n1-c1ccccc1,i,i[11.4 µM],i,i,i,i[11.4 µM]
Cc1ccc(NC(=S)NC(=O)c2ccccc2)cc1NC(=S)NC(=O)c1ccccc1,i,i,i,i,25µM,i
Nc1c(C(=O)N2CCOCC2)sc2nc(N3CCOCC3)c3c(c12)CCCC3,i,i,i,71µM,10µM,i
C/C=C/C=C\C(=O)Nc1cccc(C2=NOC3(C2)C[C@@H](C(N)=O)N(C(=O)c2cc([N+](=O)[O-])cc([N+](=O)[O-])c2C)C3)c1 (stereo partly drawn),i,i,i,?,25.1µM,15.8µM
Cc1c(C(=O)OCCOC(C)C)[nH]c2c1C(=O)CC(c1ccco1)C2 (stereo not drawn),i,i,i,i,?,i
CCOC(=O)N1CCN(c2cc3[nH]c(=S)[nH]c3cc2F)CC1,i,i,i,i,i,i
Cc1cccc(NNC(N)=S)c1C,i,i,i,?,39.8µM,i
CN(C(=O)COC(=O)c1ccc(C#N)cc1)c1ccccc1,i,i,i,i,i,i
COc1ccc(N(C(=O)c2ccco2)C(C(=O)NC2CCCC2)c2cccs2)cc1OC (stereo not drawn),i,i,i,i,40µM,?
O=C(/C=C/c1ccc(Br)o1)Nc1nccs1,i,i,i,i,?,28µM
CCOC(=O)N1CCN(c2cc(=O)n(-c3ccc(Br)cc3)c(=O)[nH]2)CC1,i,i,i,?,i,18µM
O=C(CN1CCN(c2ncccn2)CC1)Nc1ccccc1-n1cccc1,i,i,i,i,79µM,i
CN(Cc1ccco1)c1ncnc2ccc(-c3ccoc3)cc12,i,i,i,50µM!,i,i
COc1ccc(NC(=O)CN(C)C(=O)c2ccc3c(c2)OCCO3)cc1,i,i,i,i,nt,i
S=c1[nH]c2cc3ccccc3cc2[nH]1,i,i,i,i,56µM!,i
CCn1cc2nc(SCC(=O)Nc3cc(OC)ccc3OC)n(Cc3ccc(Cl)cc3)c(=O)c2n1,i,i,i,i,nt,i
NCCOc1ccccc1OCCN,i,i,i,i,i,i
Cn1nnnc1SCC1=C(C(=O)O)N2C(=O)C(NC(=O)C3CC3c3ccccc3)C2SC1 (stereo not drawn),i,i,i,?,?,?
O=C(NNc1ccccc1[N+](=O)[O-])Nc1cccc(Cl)c1,i,i,i,79.4µM,i,i
CCOC(=O)[C@]12CCC=C1N(Cc1ccccc1)C(=O)[C@H](CC(=O)N1CCOCC1)C2,i,nt,nt,nt,nt,nt
COCC(C)NC(=O)CCS(=O)(=O)c1nc(-c2ccc(OC)cc2)cc(C(F)(F)F)n1 (stereo not drawn),i,i,i,79µM,i,56µM
SMILES,GLS inh,TrxR1 substrate,GCN5L2 inh,VDR inhibitor,Sfp PPTase inh,TrxR1 inh
Cc1ccc(-c2cc(-c3n[nH]c(=S)o3)c3ccccc3n2)cc1,i,i,?,i,i,?
COc1ccc(C(C[N+](=O)[O-])c2c(-c3ccccc3)cc3ccccn23)cc1 (stereo not drawn),i,i,i,i,i,?
CCCc1cc(C(=O)Nc2sc(C)c(C)c2C(=O)OCC)no1,i,i,i,?,16µM,i
Cc1c(C(=O)Oc2cc(N)n(S(C)(=O)=O)n2)cccc1[N+](=O)[O-],i,i,?,79µM,i,25µM
O=C(N/N=C/c1cccnc1)c1cccc(S(=O)(=O)Nc2cccc(Cl)c2)c1,i,i,i,i,i,i
CC(C)(CO)NCc1ccc(Br)cc1,?,i,i,28µM,i,i

# Assay outcomes: PubChem, National Center for Advancing Translational Sciences (NCATS)
